{"source": "PubChem BioAssay (Tox21)", "note": "Where “and” joins values, the source holds several entries; their conditions need not be identical. Equal entries are not always repeated. Inconclusive results are not listed. Entries that show only a call come without a potency. More than one record can exist for a structure, and the calls need not agree. Calls of active or inactive are those of the source. The call rests on the fitted dose curve; in most records, active means well fitted inhibition curve with a large enough effect in the repeat runs; inconclusive means weak or mixed curves; inactive means no such curve, though single readings can be large or run the other way. Potency means the concentration at half of the fitted maximal effect."}
{"molecular_target": "Cytochrome P450 2D6 (Homo sapiens) (UniProt P10635)", "sequence (P10635 whole entry, looked up)": "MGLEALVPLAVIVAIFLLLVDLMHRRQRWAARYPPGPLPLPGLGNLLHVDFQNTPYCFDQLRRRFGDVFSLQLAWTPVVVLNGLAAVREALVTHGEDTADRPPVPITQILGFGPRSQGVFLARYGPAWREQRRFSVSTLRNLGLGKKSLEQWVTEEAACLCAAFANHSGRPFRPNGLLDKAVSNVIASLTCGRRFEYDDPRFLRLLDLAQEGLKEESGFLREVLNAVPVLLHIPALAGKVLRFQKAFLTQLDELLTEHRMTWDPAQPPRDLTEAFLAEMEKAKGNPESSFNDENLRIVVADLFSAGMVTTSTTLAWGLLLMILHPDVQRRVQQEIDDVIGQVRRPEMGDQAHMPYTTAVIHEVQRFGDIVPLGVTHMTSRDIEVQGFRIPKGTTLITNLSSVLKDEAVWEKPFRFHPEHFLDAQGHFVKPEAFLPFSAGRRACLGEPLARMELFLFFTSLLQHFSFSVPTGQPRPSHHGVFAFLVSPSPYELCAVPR", "test": "Cytochrome P450 Family 2 Subfamily D Member 6 (CYP2D6) small molecule antagonists: luciferase reporter qHTS assay (AID 1671196); further: nearly all actives have a fitted effect of over 50% in size", "settings": "P450-Glo CYP2D6 enzyme assay, luciferin luminescence, 1 h; series mostly up to 115 µM; activity change, negative = inhibition: at the top concentration", "text": "U.S. Tox21 Program National Center for Advancing Translational Sciences [NCATS] U.S. Environmental Protection Agency [EPA] National Institutes of Environmental Health Sciences [NIEHS] National Toxicology Program [NTP] U.S. Food and Drug Administration [FDA] Tox21 Assay Overview: Cytochrome P450 (CYP) enzymes are membrane-bound hemeproteins that play a key role in metabolism of drugs and xenobiotics. Evaluation of the effect of chemicals on CYP isozymes is useful to minimize the adverse drug reactions and toxicities in drug development process. Tox21 chemicals were tested for their effect on CYP enzyme activities by using P450-Glo (TM) screening systems (Promega Corporation, Madison, WI). These systems provide a luminescent method containing proluciferin substrates and are converted to luciferin products by CYP isozymes. The luciferin products formed are detected with a luciferin detection reagent, and the amount of light produced is proportional to CYP activity. P450-Glo (TM) CYP2D6 screening system (Catalog. No. V9890) was used to detect the compounds that interfere in CYP2D6 activity.\nTox21 Assay Protocol Summary: Two ul of enzyme-substrate mix was dispensed into medium binding white/solid 1536-well plates (Greiner Bio-One North America Inc., Monroe, NC) using a BioRaptr Flying Reagent Dispenser (FRD, Beckman Coulter, Brea, CA). […] The assay plates were incubated at room temperature for 10 min. Then 2 ul of NADPH regeneration solution was added to each well of the assay plates using an FRD and incubated at room temperature for 1 h. The reaction was stopped by adding 4 ul of detection reagent using an FRD and after 20 min incubation at room temperature the luminescence signal was measured using a ViewLux plate reader (Perkin Elmer, Shelton, CT). Data were expressed as relative luminescence units."}
{"smiles": "O=[N+]([O-])c1cc(N(CCO)CCO)ccc1NCCO", "Potency": "39.8 µM (active) and 31.7 µM (active)"}
{"smiles": "CN(C)c1cccc(O)c1", "Potency": "40.5 µM (active)"}
{"smiles": "CCOC(=O)[C@H](CCc1ccccc1)N[C@@H](C)C(=O)N1Cc2ccccc2C[C@H]1C(=O)O", "activity change, negative = inhibition": "-23.1% (inactive)"}
{"smiles": "NC(=O)/N=N/C(N)=O", "Potency": "inactive"}
{"smiles": "CCCCC/C=C\\C/C=C\\CCCCCCCC(=O)OC", "Potency": "35.6 µM (active)"}
{"smiles": "O=C1CCCCC1", "Potency": "inactive"}
{"smiles": "CCC(C)C=O", "note": "(stereo not given)", "Potency": "inactive"}
{"smiles": "OCC1CCCO1", "note": "(stereo not given)", "Potency": "inactive"}
{"smiles": "O=C(Cl)c1c(Cl)c(Cl)c(C(=O)Cl)c(Cl)c1Cl", "Potency": "89.4 µM (active)"}
{"smiles": "O=C(O)c1ccc([N+](=O)[O-])cc1", "Potency": "inactive"}
{"smiles": "CC1=C(CC(=O)O)c2cc(F)ccc2/C1=C\\c1ccc(S(C)=O)cc1", "note": "(stereo not given)", "Potency": "35.6 µM (active) and 34.7 µM (active)"}
{"smiles": "CC(C)(C)C1CCC(O)CC1", "note": "(stereo not given)", "Potency": "inactive"}
{"smiles": "CCc1ccccc1O", "Potency": "35.4 µM (active) and inactive"}
{"smiles": "ClC1=C(Cl)C(Cl)(Cl)C(Cl)=C1Cl", "Potency": "inactive"}
{"smiles": "COC(=O)c1ccccc1O", "Potency": "inactive"}
{"smiles": "Cc1ccc(C(=O)O)o1", "activity change, negative = inhibition": "-17.7% (inactive)"}
{"smiles": "CS(=O)(=O)c1ccc([C@@H](O)[C@@H](CO)NC(=O)C(Cl)Cl)cc1", "Potency": "64.1 µM (active) and inactive"}
{"smiles": "Cc1ccc(C)c(C)c1", "Potency": "inactive"}
{"smiles": "NCCc1ccc(O)c(O)c1", "Potency": "63.5 µM (active) and inactive"}
{"smiles": "CC(C)(N=C=O)c1cccc(C(C)(C)N=C=O)c1", "Potency": "35.3 µM (active)"}
{"smiles": "Cn1c([N+](=O)[O-])cnc1COC(N)=O", "Potency": "inactive"}
{"smiles": "NCCNCCNCCNCCN", "activity change, negative = inhibition": "-26.4% [at 10.5 µM] (inactive)", "Potency": "63 µM (active)"}
{"smiles": "O=c1c(-c2ccc(O)cc2)coc2cc(O)ccc12", "activity change, negative = inhibition": "-16.7% (inactive)"}
{"smiles": "CCCCOCCO", "Potency": "inactive"}
{"smiles": "O=C(c1cc(O)c(O)c(O)c1)c1ccc(O)c(O)c1O", "Potency": "31.6 µM (active) and inactive"}
{"smiles": "CCCCCCCCCC(=O)O", "Potency": "inactive"}
{"smiles": "CC1=CC[C@H]2C[C@@H]1C2(C)C", "Potency": "inactive"}
{"smiles": "Nc1cc(-c2ccncc2)c[nH]c1=O", "Potency": "31.7 µM (active) and 17.4 µM (active)"}
{"smiles": "OCC#CCO", "Potency": "inactive"}
{"smiles": "OC1CCCC1", "Potency": "inactive"}
{"smiles": "CCCCC(CC)COC(C)=O", "note": "(stereo not given)", "Potency": "inactive"}
{"smiles": "C=C(C)C(=O)OCC(CC)(COC(=O)C(=C)C)COC(=O)C(=C)C", "Potency": "16.2 µM (active)"}
{"smiles": "C=C1C2CCC(C2)C1(C)C", "note": "(stereo not given)", "Potency": "inactive"}
{"smiles": "CCCCCCCCCCCCN", "Potency": "16 µM (active) and 2.24 µM (active) and 8.09 µM (active)"}
{"smiles": "CC(C)(CO)COC(=O)C(C)(C)CO", "activity change, negative = inhibition": "-0.0329% (inactive)"}
{"smiles": "CC#C[C@]1(O)CC[C@H]2[C@@H]3CCC4=CC(=O)CCC4=C3[C@@H](c3ccc(N(C)C)cc3)C[C@@]21C", "Potency": "63.3 µM (active) and 38.9 µM (active)"}
{"smiles": "CNC[C@H](O)[C@@H](O)[C@H](O)[C@H](O)CO", "Potency": "inactive"}
{"smiles": "CC(C)Cc1ccccc1", "Potency": "inactive"}
{"smiles": "S=c1nc[nH]c2nc[nH]c12", "Potency": "inactive"}
